Screening data (PubChem BioAssay)
Many of the other results were omitted from the sample, so hits are more common in it than they were.
IL1B secr inh = qHTS for Inhibitors of Inflammasome Signaling: IL-1-beta AlphaLISA Primary Screen; THP-1 LPS/ATP IL-1B secretion, AlphaLISA, 16 h; active compounds read low; activity change, % at 57.5 µM; 4.7% of 360,000 active; in the data active = activity change below about -50%; inconclusive = mostly about -30% to -49%
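Secreted IL-1B measured by AlphaLISA bead assay after 16 h compound exposure of THP-1 cells; compounds (final up to 57.5 uM) added 1 h before LPS (250 ng/mL) and ATP (1.25 mM) stimulation; lower signal means less secretion.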
TDP1 cell CPT = qHTS for Inhibitors of human tyrosyl-DNA phosphodiesterase 1 (TDP1): qHTS in cells in presence of CPT; Potency, µM (top dose mostly 46.2 µM), inactives show top-dose activity change, negative = growth inhibition, usual class: inhibitors; 12% of 420,000 active; chicken DT40 Tdp1-/-;hTDP1 cells + 20 nM CPT, ATP luminescence, 48 h; note: potency is the fitted concentration of half-maximal effect; nearly all actives have a fitted effect of over 55% in size
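Chicken DT40 Tdp1-/- cells stably complemented with human TDP1 were seeded at 400 cells/well in medium containing 20 nM camptothecin, exposed to pin-transferred compounds, and grown at 37 °C for at least 48 hr. Viability was read as ATP luminescence.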
ALOX12 inh = Primary qHTS assay for inhibitors of human arachidonate 12S-lipoxygenase (ALOX12): Round 2; 1.1% of 580,000 active; purified 12hLO, xylenol orange hydroperoxide absorbance; Potency, µM (doses to about 108 µM), for inactives: at the top dose activity change, negative = inhibition, actives largely listed as inhibitors; note: potency is the fitted concentration of half-maximal effect
Target sequence (P18054 whole entry, looked up): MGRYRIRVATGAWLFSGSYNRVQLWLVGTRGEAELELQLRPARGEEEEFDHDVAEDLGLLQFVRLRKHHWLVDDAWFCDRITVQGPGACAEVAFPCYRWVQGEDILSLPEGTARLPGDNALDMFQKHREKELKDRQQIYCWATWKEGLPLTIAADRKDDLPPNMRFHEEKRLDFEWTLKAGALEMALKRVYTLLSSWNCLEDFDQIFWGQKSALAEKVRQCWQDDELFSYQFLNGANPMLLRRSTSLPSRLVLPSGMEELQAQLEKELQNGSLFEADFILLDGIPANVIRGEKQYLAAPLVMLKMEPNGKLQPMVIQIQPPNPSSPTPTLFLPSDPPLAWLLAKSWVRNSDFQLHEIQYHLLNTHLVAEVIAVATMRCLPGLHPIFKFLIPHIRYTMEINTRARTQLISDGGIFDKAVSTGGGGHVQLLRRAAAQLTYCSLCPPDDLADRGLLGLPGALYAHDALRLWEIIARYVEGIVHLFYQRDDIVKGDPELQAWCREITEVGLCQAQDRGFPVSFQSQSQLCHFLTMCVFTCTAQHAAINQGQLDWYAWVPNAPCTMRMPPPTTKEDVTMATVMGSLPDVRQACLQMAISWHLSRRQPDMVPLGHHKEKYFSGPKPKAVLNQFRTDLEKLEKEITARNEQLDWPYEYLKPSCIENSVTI
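Purified human 12hLO at 150 nM in 25 mM Hepes, 0.01% Triton X-100, pH 7.0, preincubated 15 min at room temperature with compound. Reaction started with 40 uM arachidonic acid, 30 min at room temperature. Hydroperoxide measured by Fe-xylenol orange, 573/405 nm absorbance ratio.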
HT1080-NT tox = qHTS for induction of synthetic lethality in tumor cells producing 2HG: qHTS for the HT-1080-NT fibrosarcoma cell line; HT-1080-NT fibrosarcoma viability, CellTiter-Glo ATP luminescence, 48 h; 1.6% of 360,000 active; AID 686970, 2013; Potency, µM (highest dose often 46.1 µM), without a hit: at the top dose activity, negative = less viability, most hits filed as cytotoxic;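 note: NT is the 2HG producing partner of a matched IDH1 knockdown line; potency is the fitted concentration of half-maximal effect; 0% = DMSO-treated cells and -100% = media-only wells without cells; nearly all actives have a fitted effect of over 55% in size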
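Fibrosarcoma NT cells, 750 per well in 5% FBS RPMI, were exposed to compound for 48 hours. Viability: CellTiter-Glo luminescence.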
TDP1 cell noCPT = qHTS for Inhibitors of human tyrosyl-DNA phosphodiesterase 1 (TDP1): qHTS in cells in absence of CPT. DT40 Tdp1-/- hTDP1 cells, no CPT, ATP luminescence, 48 h. Potency, µM (titrated, usually from 46.2 µM), without a hit: top-dose activity change, negative = growth inhibition, most hits filed as inhibitors. 15% of 420,000 active; note: potency is the fitted concentration of half-maximal effect; nearly all actives have a fitted effect of over 55% in size
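Compound effects on proliferation are scored in DT40 Tdp1-/-;hTDP1 cells in the absence of CPT. ATP levels (CellTiter-Glo luminescence) are recorded after a ≥48 hr, 37 °C incubation.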
HT1080 IDH1KD tx = qHTS for induction of synthetic lethality in tumor cells producing 2HG: qHTS for the HT-1080-IDH1KD cell line; Potency, µM (doses to about 46.1 µM), for inactives: top-dose activity, negative = toxicity, actives largely listed as cytotoxic; HT-1080 IDH1 knockdown viability, ATP luminescence, 48 h; 2% of 360,000 active;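 note: potency is the fitted concentration of half-maximal effect; 0% = DMSO wells and -100% = cell-free medium wells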
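Cytotoxicity counter-line: IDH1KD HT-1080, 48 h, CellTiter-Glo. Curves classed by r2, magnitude and activity.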
* hit, by the source's call; u = inconclusive; x = not tested or not shown; [ ] = remark or other dose. Unless noted, calls come from the whole dose curve; as a rule, active = well fitted curve in the direction sought with a large enough effect; inconclusive = small, poorly fitted or top-dose-only effect, or another doubt; inactive = no such curve, though single readings can be large; an effect the other way counts as inactive or inconclusive. Unless noted, % is set by controls: 0 for no effect and ±100 for the full control effect.

SMILES	IL1B secr inh	TDP1 cell CPT	ALOX12 inh	HT1080-NT tox	TDP1 cell noCPT	HT1080 IDH1KD tx
Cc1cccc(NC(=O)c2ccc([N+](=O)[O-])cc2Cl)n1	-4	u	-20%	13%	u	16%
COc1ccc(C(=O)c2ccc(OC)cc2O)c(O)c1	-16	u	-2%	-9%	u	-27%
COc1ccc(C2=NOC(Cn3cnc4c3c(=O)n(C)c(=O)n4C)C2)cc1 (configuration not stated)	x	x	-9%	x	x	x
COc1cccc(-n2c(=O)[nH]cc(C(=O)Nc3ccc4c(c3)OCCO4)c2=O)c1	23	4.1µM*	-14%	1%	-20%	-2%
COc1cc(CNn2c(C)n[nH]c2=S)cc(Cl)c1OCc1ccccc1	3	-23%	20µM*	u	-12%	0%
CCCc1nc2c(C)cc(Br)cn2c1Cc1cccc(F)c1	1	u	u	u	u	u
Cn1c(/C(C#N)=C(\O)c2cc(Cl)sc2Cl)nc2ccccc21	39	18µM*	29%	2%	u	-11%
CCCn1c(NC(=O)C2COc3ccccc3O2)nc2ccccc21 (configuration not stated)	5	18µM*	-2%	-22%	18µM*	-16%
Cc1ccc(-c2csc(N(CCO)CCCn3c(C(F)(F)F)nc4cc(C(F)(F)F)ccc43)n2)cc1	25	u	-13%	-11%	u	-26%
Cc1ccccc1NC(=O)CCn1nc(-c2ccc(Cl)cc2)c2ccccc2c1=O	x	u	-24%	x	-28%	x
COc1cc(/C=C2\CCCc3c2nc2ccccc2c3C(=O)O)cc(Br)c1O	5	-1%	50µM*	1%	-5%	-11%
O=C1CC(=O)CC(c2ccccc2)C1	-10	-7%	-11%	11%	1%	4%
CN(C)c1ccc(-c2nn3c(-c4cc(-c5ccccc5)n[nH]4)nnc3s2)cc1	x	5µM*	x	x	3.2µM*	x
CN1CCN(C(=O)C2=C[C@H](c3ccc(C(F)(F)F)cc3)C[C@H](OCc3ccc(CO)cc3)O2)CC1	-13	23µM*	4%	-4%	u	0%
COc1ccc(NC(=O)Cn2c(=O)oc3cc(S(=O)(=O)N4CCCCCC4)ccc32)cc1OC	x	16µM*	6%	x	13µM*	x
O=C(NCC1CCCN1S(=O)(=O)c1cccs1)C(=O)Nc1ccccc1F (configuration not stated)	8	u	-16%	-2%	u	-3%
COC(=O)c1cccc(NC(=O)c2cc(=O)c3cc(C)ccc3o2)c1	x	x	-3%	x	x	x
O=C(Nc1cc(-c2cccc(Cl)c2)nn1-c1ccccc1)c1ccccc1F	x	16µM*	-2%	x	u	x
COCC(C)n1c(C)cc(C(=O)CSc2nnc(Nc3ccccc3F)s2)c1C (configuration not stated)	-16	23µM*	325%	-3%	u	-26%
Fc1cccc(CSc2ccc(-c3ccc4c(c3)OCO4)nn2)c1	-2	0%	-23%	-28%	-5%	u
CCN(CC)CCn1c(NCc2ccco2)nc2ccccc21	-9	-17%	u	0%	-13%	4%
CC(C)(C)n1nnnc1C(c1cccnc1)N1CCN(c2ccccc2)CC1 (configuration not stated)	-2	-11%	0%	6%	u	10%
Cc1cc(C(=O)OCC(=O)NC2CCS(=O)(=O)C2)c(C)n1-c1ccccc1 (configuration not stated)	-13	u	0%	-6%	12µM*	-4%
Cc1ccc(NC(=O)c2cnn3c2NC(=C2CC2)C=C3C(F)F)cc1	x	-13%	x	x	-24%	x
COc1cc(OC)c(NC(=O)c2nc3ccccc3nc2N2CCCCC2)cc1Cl	x	x	0%	x	x	x
SMILES	IL1B secr inh	TDP1 cell CPT	ALOX12 inh	HT1080-NT tox	TDP1 cell noCPT	HT1080 IDH1KD tx
COc1ccc(NC(=O)Cn2cc(C(=O)c3ccco3)c3ccccc32)cc1	8	u	7%	-10%	u	-26%
CCn1ncc(C(=O)N2CCC3(CC2)CN(Cc2ccccc2)CC3CO)c1C (configuration not stated)	x	x	50%	x	x	x
CC(=O)Nc1ccc(NS(=O)(=O)c2cc(-c3cnc(C4CC4)o3)ccc2C)cc1	41	2.9µM*	4%	-4%	2.3µM*	-6%
Oc1c(N=NC(=S)Nc2ccccc2F)c2ccccc2n1Cc1ccc(Cl)cc1	-11	4.6µM*	-23%	-15%	5.8µM*	2%
CCN(CC)C(=O)c1cccc(-c2csc(C(O)(c3ccccc3)C(F)(F)F)n2)c1 (configuration not stated)	-4	u	-2%	23µM*	16µM*	16µM*
COc1ccc(-c2nc3c(-c4ccc(F)cc4)cnn3cc2C)cc1F	4	23µM*	0%	1%	15µM*	-3%
COc1cccc([S+](=O)([O-])N2CCn3c(nnc3-c3ccc(Cl)cc3)C2)c1	x	x	0%[6.33 µM]	x	x	x
Cn1c(-c2cccc(OCc3ccccc3)c2)nc2c1c(=O)[nH]c(=O)n2Cc1ccccc1	9	21µM*	33%	11%	16µM*	11%
O=S(=O)(c1ccc2nc(-c3ccccc3)[nH]c2c1)N1CCN(c2cccc(Cl)c2)CC1	24	2%	-24%	u	u	-23%
COc1ccccc1N(CC(=O)Nc1ccc(S(=O)(=O)N2CCCCC2)cc1)S(C)(=O)=O	-3	u	-6%	-7%	18µM*	-11%
CCOC(=O)C1CCCN(C(=O)c2cccc(S(=O)(=O)N(C)c3ccc(OC)cc3)c2)C1 (configuration not stated)	20	u	8%	1%	u	2%
C#CC[N+](C)(C)CCCCCCCC	-54*	u	-2%	u	u	u
CCN(CC)C[C@H]1O[C@H](Cc2cc(-c3ccc(F)cc3)on2)CC[C@@H]1O	x	x	9%[176 µM]	x	x	x
Cn1cccc1C(=O)N[C@H]1C[C@H]2C(=O)Nc3cc(Cl)ccc3C(=O)N2C1	x	x	5%[176 µM]	x	x	x
COc1ccccc1C(=O)Nc1ccccc1SC(=O)c1ccccc1OC	-3	2.6µM*	4%	18µM*	2.6µM*	u
CC1=C(C(=O)OCC2CCCO2)C(c2ccccc2)C2=C(CCCC2=O)N1 (configuration not stated)	6	2%	-28%	2%	9%	8%
CC(=O)n1cc([C@@H]2C=C(C(=O)O)O[C@H](OCc3ccc(CO)cc3)C2)c2ccccc21	13	-1%	u	12%	-3%	8%
